# Results reported in PubChem BioAssay (Tox21).
# Several values for one entry are separate records, joined by “and”; a condition that tells them apart may be missing. Identical values can stand only once. Results filed as inconclusive are left out. Entries that show only a call come without a potency. The source holds several records for some structures; these can differ, active in one and inactive in another. Activity calls are given as the source filed them. Unless noted, calls follow the shape of the dose curve; as a rule, active = well fitted curve in the direction sought with a large enough effect in the repeat runs; inconclusive = weak or mixed curves; inactive = no such curve, though single readings can be large; an effect the other way counts as inactive or inconclusive.
# How the values were obtained:
# [1] = qHTS assay to identify small molecule agonists of the estrogen receptor alpha (ER-alpha) signaling pathway in the presence of an antagonist - cell viability counter screen (AID 1259386);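 also: series mostly up to about 92 µM; cells exposed to compounds for 22 h at 37 °C before the viability read; nearly all actives have a fitted effect of over 30% in size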
# Outline: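 Cytotoxicity was measured in parallel with the ERE-luciferase agonist screen, in the same wells. The cells were VM7Luc4E2, which endogenously express ER-alpha, and treatment was with compounds plus 10.0nM ICI-182,780 for 22hr.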
# [2] = target: Progesterone receptor (Homo sapiens) (UniProt P06401); assay: qHTS assay to identify small molecule agonists of the progesterone receptor (PR) signaling pathway (AID 1346784; calls by dose curve; also: nearly all actives have a fitted effect of over 30% in size)
# Progesterone receptor (Homo sapiens), sequence (P06401 whole entry, looked up): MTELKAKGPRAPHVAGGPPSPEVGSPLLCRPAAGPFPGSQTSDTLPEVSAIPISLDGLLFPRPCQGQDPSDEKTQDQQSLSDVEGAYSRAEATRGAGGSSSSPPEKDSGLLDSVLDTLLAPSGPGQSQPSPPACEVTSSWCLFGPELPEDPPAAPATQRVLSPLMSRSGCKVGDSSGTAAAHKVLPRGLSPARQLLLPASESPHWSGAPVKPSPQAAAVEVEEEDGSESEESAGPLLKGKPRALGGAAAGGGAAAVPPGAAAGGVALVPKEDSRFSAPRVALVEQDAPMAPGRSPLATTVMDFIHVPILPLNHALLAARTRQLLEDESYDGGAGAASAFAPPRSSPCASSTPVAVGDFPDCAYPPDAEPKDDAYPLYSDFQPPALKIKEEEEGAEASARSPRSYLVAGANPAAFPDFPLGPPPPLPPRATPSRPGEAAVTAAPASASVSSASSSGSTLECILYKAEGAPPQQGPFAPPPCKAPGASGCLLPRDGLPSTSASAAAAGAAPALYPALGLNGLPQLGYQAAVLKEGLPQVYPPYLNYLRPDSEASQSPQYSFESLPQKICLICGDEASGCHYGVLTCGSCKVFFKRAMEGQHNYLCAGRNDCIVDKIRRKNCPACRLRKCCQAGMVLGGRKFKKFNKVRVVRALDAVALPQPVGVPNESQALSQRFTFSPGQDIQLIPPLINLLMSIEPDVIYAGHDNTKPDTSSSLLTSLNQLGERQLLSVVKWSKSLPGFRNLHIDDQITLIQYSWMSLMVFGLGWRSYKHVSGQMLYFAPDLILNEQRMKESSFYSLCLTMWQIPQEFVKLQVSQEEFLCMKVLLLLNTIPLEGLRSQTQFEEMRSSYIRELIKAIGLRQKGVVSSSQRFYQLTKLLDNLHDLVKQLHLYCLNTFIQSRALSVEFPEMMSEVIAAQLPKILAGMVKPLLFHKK
# Outline: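 HEK 293T PR-UAS-bla reporter cells, 2% charcoal-stripped FBS; 6 hr settle at 37C/5% CO2, compound (DMSO) 16 hr, LiveBLAzer B/G FRET substrate 2 hr RT, fluorescence intensity read.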
# [3] = target: Progesterone receptor (Homo sapiens) (UniProt P06401); assay: qHTS assay to identify small molecule antagonists of the progesterone receptor (PR) signaling pathway (AID 1346795; active = well fitted inhibition curve with a large enough effect in the signal ratio in the repeat runs, not every such curve was filed as active; the % refers to the signal ratio; also: potency is read from the fitted curve at half-maximal effect)
# Outline: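 Beta-lactamase reporter, HEK293T PR-UAS-bla line; 2% charcoal-stripped FBS; 6 hr pre-incubation, 37C/5% CO2. Compound + R5020 1 nM final, 16 hr. LiveBLAzer B/G FRET substrate, 2 hr RT; fluorescence intensity read.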
# [4] = qHTS assay to identify small molecule antagonists of the progesterone receptor (PR) signaling pathway - cell viability counter screen (AID 1346798); also: series mostly up to about 92 µM; nearly all actives have a fitted effect of over 50% in size
# Outline: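 Luminescence readout (CellTiter-Glo, 30 min, RT) of viability in PR-UAS-bla HEK293T cells exposed to compound and R5020 agonist for 16 hr at 37C, 5% CO2; run in the same wells as the beta-lactamase reporter read.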
# [5] = qHTS assay to identify small molecule antagonists of the TGF-beta/Smad signaling pathway - cell viability counter screen (AID 1346824); also: nearly all actives have a fitted effect of over 50% in size
# Outline: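 Cytotoxicity counter-screen run in the same wells as the beta-lactamase Smad reporter read: CellTiter-Glo luminescence after 30 min at room temperature. HEK 293T SBE-bla cells had 5 hr compound exposure at 37 C with TGF-beta1 (0.25 ng/mL stock).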
# [6] = qHTS assay to identify small molecule agonists of the TGF-beta/Smad signaling pathway - cell viability counter screen (AID 1346829); also: nearly all actives have a fitted effect of over 45% in size; also: potency is read from the fitted curve at half-maximal effect
# Outline: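 HEK 293T SBE-bla line, 5 hr compound exposure at 37 C, multiplexed CellTiter-Glo viability read by luminescence.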
# [7] = qHTS assay to identify small molecule agonists of the TGF-beta/Smad signaling pathway (AID 1346859; active = well fitted activation curve with a large enough effect in the signal ratio in the repeat runs, not every such curve was filed as active; the % refers to the signal ratio; also: series mostly up to about 77 µM)
# Outline: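 Read-out: fluorescence at 460 and 530 nm (405 nm excitation) after a 2 hr room-temperature incubation with beta-lactamase FRET substrate. SBE-bla HEK 293T cells had been treated with test compounds for 5 hr at 37 C.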
# [8] = target: Thyrotropin-releasing hormone receptor (Homo sapiens) (UniProt P34981); assay: qHTS assay to identify small molecule antagonists of the thyrotropin-releasing hormone receptor (TRHR) signaling pathway (AID 1346877; active = well fitted inhibition curve with a large enough effect in the repeat runs, not every such curve was filed as active; also: series mostly up to about 51 µM)
# Thyrotropin-releasing hormone receptor (Homo sapiens), sequence (P34981 whole entry, looked up): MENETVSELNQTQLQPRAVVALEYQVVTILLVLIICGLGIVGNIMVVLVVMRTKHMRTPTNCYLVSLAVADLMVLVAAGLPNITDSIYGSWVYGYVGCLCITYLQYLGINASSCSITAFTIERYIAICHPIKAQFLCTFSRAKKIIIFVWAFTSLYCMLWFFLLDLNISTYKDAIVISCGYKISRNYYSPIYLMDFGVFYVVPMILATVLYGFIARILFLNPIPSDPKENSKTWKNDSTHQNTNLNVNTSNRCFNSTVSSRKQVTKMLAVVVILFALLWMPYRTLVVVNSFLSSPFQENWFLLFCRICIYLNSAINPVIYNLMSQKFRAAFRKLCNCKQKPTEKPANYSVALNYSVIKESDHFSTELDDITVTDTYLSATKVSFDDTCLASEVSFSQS
# Outline: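 Antagonism is measured as suppression of the calcium response to 1 nM TRH in TRHR-HEK293 cells that have been dye-loaded for 2 h at 37 °C after overnight plating. Each compound is tested at 15 concentrations in triplicate.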
# [9] = target: Thyrotropin-releasing hormone receptor (Homo sapiens) (UniProt P34981); assay: qHTS assay to identify small molecule agonists of the thyrotropin-releasing hormone receptor (TRHR) signaling pathway (AID 1346891; calls by dose curve;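 also: HEK293 cells expressing TRHR with calcium dye readout; series mostly up to about 58 µM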)
# Outline: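 HEK293/TRHR cells, 1500 per well, 18 h 37 °C; Ca dye 2 h 37 °C; pin-tool compound addition (agonist mode); kinetic fluorescence 3 min, 1 s reads; 15 concentrations, triplicate.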
# [10] = Human pregnane X receptor (PXR) small molecule agonists, qHTS cell viability counter screen (AID 1346977); also: nearly all actives have a fitted effect of over 50% in size
# Outline: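 Fluorescence read-out (CellTiter-Fluor) of viability in PXR-Luc HepG2 cells, multiplexed with the luciferase agonist read. Compounds in DMSO added after 5hr plating; 24hr total exposure at 37C, 5% CO2.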
# [11] = Caspase-3/7 induction in HepG2 cells by small molecules, qHTS assay (AID 1346978); also: nearly all actives have a fitted effect of over 15% in size
# Outline: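 Caspase-3/7 induction was measured by Caspase-Glo 3/7 luminescence (30 min, room temperature) after a 17 hr compound exposure of wild-type HepG2 cells seeded at 2,000 per well and pre-incubated 5 hr.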
# [12] = Caspase-3/7 induction in CHO-K1 cells by small molecules, qHTS cell viability counter screen (AID 1346979); also: nearly all actives have a fitted effect of over 35% in size; also: potency is read from the fitted curve at half-maximal effect
# Outline: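 CHO-K1 wt, 1,500 cells/well; 5hr pre-incubation 37C/5% CO2; compound pin transfer (DMSO); 16hr exposure; CellTiter-Fluor added, 1hr, fluorescence read.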
# [13] = Caspase-3/7 induction in CHO-K1 cells by small molecules, qHTS assay (AID 1346980); also: nearly all actives have a fitted effect of over 15% in size
# Outline: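 Luminescent Caspase-Glo 3/7 read (30min, room temperature) quantified apoptosis induction. Cells were wild-type CHO-K1, treated with compound for 17hr at 37 C and 5% CO2.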
# [14] = Caspase-3/7 induction in HepG2 cells by small molecules, qHTS cell viability counter screen (AID 1346981); also: series mostly up to about 92 µM; nearly all actives have a fitted effect of over 30% in size
# Outline: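 Cell viability is measured as a cytotoxicity counter screen alongside the Caspase-Glo 3/7 readout in identical wells. Wild-type HepG2 cells are treated with test compounds for 16 hr at 37 C before CellTiter-Fluor addition and a 1-hr incubation.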
# [15] = target: Nuclear receptor subfamily 1 group I member 2 (Homo sapiens) (UniProt O75469); assay: Human pregnane X receptor (PXR) small molecule agonists, qHTS assay (AID 1346982); also: nearly all actives have a fitted effect of over 35% in size; also: potency is read from the fitted curve at half-maximal effect
# Nuclear receptor subfamily 1 group I member 2 (Homo sapiens), sequence (O75469 whole entry, looked up): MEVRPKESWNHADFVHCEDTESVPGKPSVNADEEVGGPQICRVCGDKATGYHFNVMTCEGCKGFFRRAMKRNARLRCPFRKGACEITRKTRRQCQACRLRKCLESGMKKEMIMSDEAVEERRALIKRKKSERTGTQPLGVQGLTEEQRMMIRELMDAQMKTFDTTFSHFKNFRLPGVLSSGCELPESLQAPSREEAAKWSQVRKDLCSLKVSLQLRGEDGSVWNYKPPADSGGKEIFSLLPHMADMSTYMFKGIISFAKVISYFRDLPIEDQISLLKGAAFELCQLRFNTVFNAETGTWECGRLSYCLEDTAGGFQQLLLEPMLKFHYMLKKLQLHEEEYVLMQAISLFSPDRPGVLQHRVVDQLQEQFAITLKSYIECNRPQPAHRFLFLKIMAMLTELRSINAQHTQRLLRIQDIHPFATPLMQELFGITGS
# Outline: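 Cells: HepG2 stably carrying PXR-Luc. Medium held 5% charcoal-stripped FBS. Compounds in DMSO added after 5 hr plating, incubated 24 hr, then luminescence quantified with ONE-Glo.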
# [16] = target: Nuclear receptor subfamily 1 group I member 2 (Rattus norvegicus) (UniProt Q9R1A7); assay: Rat pregnane X receptor (rPXR) activation by small molecules, qHTS assay (AID 1346983); conditions: rPXR luciferase reporter cells, One-Glo luminescence, 24 h; max activation: stronger effect = higher value; also: nearly all actives have a fitted effect of over 20% in size
# Nuclear receptor subfamily 1 group I member 2 (Rattus norvegicus), sequence (Q9R1A7 whole entry, looked up): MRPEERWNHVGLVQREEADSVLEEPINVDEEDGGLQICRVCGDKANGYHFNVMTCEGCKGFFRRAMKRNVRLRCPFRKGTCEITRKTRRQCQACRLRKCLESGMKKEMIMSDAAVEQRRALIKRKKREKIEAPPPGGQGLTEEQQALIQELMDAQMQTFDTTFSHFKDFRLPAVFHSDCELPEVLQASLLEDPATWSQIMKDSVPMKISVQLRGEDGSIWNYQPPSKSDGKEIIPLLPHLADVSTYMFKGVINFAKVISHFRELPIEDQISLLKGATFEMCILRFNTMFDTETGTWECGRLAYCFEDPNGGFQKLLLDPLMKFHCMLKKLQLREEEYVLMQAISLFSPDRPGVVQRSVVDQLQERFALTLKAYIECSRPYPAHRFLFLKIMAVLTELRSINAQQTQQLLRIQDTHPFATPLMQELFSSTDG
# Outline: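 Luminescent readout (One-Glo luciferase, 30 min room temperature) followed 24 hr compound treatment at 37 C of rPXR cells plated 2,000 per well and preincubated 5hr; qHTS format with compounds delivered in DMSO.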
# [17] = target: Nuclear receptor subfamily 1 group I member 2 (Homo sapiens) (UniProt O75469); assay: CYP3A4 induction through human pregnane X receptor (PXR) by small molecules, qHTS assay (AID 1346984); also: nearly all actives have a fitted effect of over 40% in size
# Outline: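 Quantitative HTS in DPX-2 cells, i.e. HepG2 transfected with PXR response element and CYP3A4-promoter luciferase. Compounds in DMSO incubated 24hr at 37C; then P450-Glo CYP3A4 substrate, 3uM final, 3hr; One-Glo luminescence.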
# [18] = target: Nuclear receptor subfamily 1 group I member 2 (Homo sapiens) (UniProt O75469); assay: Human pregnane X receptor (PXR) activation by small molecules, qHTS assay (AID 1346985); also: nearly all actives have a fitted effect of over 40% in size; also: potency is read from the fitted curve at half-maximal effect
# Outline: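 DPX-2 cells (HepG2 co-transfected with a PXR response element and a CYP3A4-promoter luciferase construct) were seeded at 2,000 per well, rested 5 hr at 37C, then exposed to DMSO-dissolved compounds for 24 hr. Activation was read as luciferase luminescence.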
# [19] = target: Acetylcholinesterase (Homo sapiens) (UniProt P22303); assay: Acetylcholinesterase (AChE) small molecule antagonists: colormetric cell-based qHTS assay (AID 1347395; calls by dose curve; also: nearly all actives have a fitted effect of over 30% in size; also: potency is read from the fitted curve at half-maximal effect)
# Acetylcholinesterase (Homo sapiens), sequence (P22303 whole entry, looked up): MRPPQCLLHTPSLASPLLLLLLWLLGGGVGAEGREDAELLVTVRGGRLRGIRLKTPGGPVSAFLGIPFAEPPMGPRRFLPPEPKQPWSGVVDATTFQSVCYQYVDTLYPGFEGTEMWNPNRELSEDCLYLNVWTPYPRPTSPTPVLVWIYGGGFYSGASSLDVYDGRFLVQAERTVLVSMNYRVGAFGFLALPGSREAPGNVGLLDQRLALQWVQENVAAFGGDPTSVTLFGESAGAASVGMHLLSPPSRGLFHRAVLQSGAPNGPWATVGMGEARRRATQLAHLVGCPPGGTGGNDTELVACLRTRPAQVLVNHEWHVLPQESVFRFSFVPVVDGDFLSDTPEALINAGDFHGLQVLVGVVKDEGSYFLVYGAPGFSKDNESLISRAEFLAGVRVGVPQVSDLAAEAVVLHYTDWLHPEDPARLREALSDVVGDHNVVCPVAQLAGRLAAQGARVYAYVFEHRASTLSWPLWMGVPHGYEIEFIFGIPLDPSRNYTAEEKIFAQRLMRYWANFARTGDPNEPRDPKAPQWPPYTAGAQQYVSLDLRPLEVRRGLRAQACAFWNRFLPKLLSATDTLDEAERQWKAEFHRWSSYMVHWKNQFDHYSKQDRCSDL
# Outline: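 SH-SY5Y cells; cpd 30 min 37 C; + DTNB/acetylthiocholine, 90 min 37 C; colorimetric thiocholine read; qHTS.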
# [20] = qHTS assay to identify small molecule agonists of the progesterone receptor (PR) signaling pathway - cell viability counter screen (AID 1346799; calls by dose curve; also: nearly all actives have a fitted effect of over 45% in size)
# Outline: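 HEK293T PR-UAS-bla, 3,000 cells/well, 2% charcoal-stripped FBS; 6 h settle, compound 16 h at 37C/5% CO2; LiveBLAzer 2 h RT, then CellTiter-Glo 30 min RT, luminescence read.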
Structure (SMILES),Potency [1],Potency [2],Potency [3],Potency [4],Potency [5],Potency [6],outcome [7],outcome [8],outcome [9],Potency [10],outcome [11],Potency [12],outcome [13],Potency [14],Potency [15],max activation [16],Potency [17],Potency [18],Potency [19],outcome [20]
COC(C)(C)CCCC(C)C/C=C/C(C)=C/C(=O)OC(C)C (configuration not stated),inactive,inactive,inactive,inactive,inactive,inactive,inactive,inactive,inactive,inactive,inactive,inactive,inactive,inactive,47.8 µM (active),-0.367% (inactive),inactive,11.2 µM (active),inactive,
Clc1cnc(Oc2ccc(Oc3ncc(Cl)cc3Cl)cc2)c(Cl)c1,inactive,inactive,inactive,inactive,inactive,inactive,inactive,,,inactive,inactive,inactive,inactive,inactive,inactive,,,,inactive,inactive
CCCCCCCCCCCCCCCCCC(=O)O,inactive,inactive,10.8 µM (active) and inactive,inactive,inactive,inactive,inactive,,,inactive,inactive,inactive,inactive,inactive,30.4 µM (active) and inactive,,inactive,inactive,,inactive
COP(=S)(OC)SCN1C(=O)c2ccccc2C1=O,inactive,inactive,inactive,inactive,inactive,inactive,inactive,inactive,inactive,inactive,inactive,inactive,inactive,inactive,inactive,-1.79% (inactive),inactive,inactive,71.5 µM (active) and 39.9 µM (active),
O=[N+]([O-])c1ccc(Cl)cc1,inactive,inactive,inactive,inactive,inactive,inactive,inactive,inactive,inactive,inactive,inactive,48.2 µM (active) and inactive,inactive,inactive,inactive,,,,inactive,
CN(C)NC(=O)CCC(=O)O,inactive,inactive,inactive,inactive,inactive,inactive,inactive,,,inactive,inactive,inactive,inactive,inactive,inactive,,,,inactive,inactive
CNC(=O)O/N=C/C(C)(C)S(C)=O (configuration not stated),inactive,inactive,inactive,inactive,,24.9 µM (active) and inactive,inactive,inactive,inactive,inactive,inactive,49.2 µM (active) and inactive,inactive,,inactive,,,,322 nM (active) and 354 nM (active),inactive
CSc1nnc(C(C)(C)C)c(=O)n1N,inactive,inactive,inactive,inactive,inactive,inactive,inactive,inactive,inactive,inactive,inactive,inactive,inactive,inactive,inactive,,,,inactive,
Cc1ccc(N=C=O)cc1N=C=O,inactive,inactive,inactive,inactive,inactive,inactive,inactive,inactive,inactive,inactive,inactive,inactive,inactive,inactive,60.9 µM (active) and inactive,,,,inactive,
CNC(=O)O/N=C/C(C)(C)SC,inactive,inactive,inactive,inactive,inactive,inactive,inactive,inactive,inactive,inactive,inactive,inactive,inactive,inactive,69.2 µM (active) and inactive,,,,,
CC[N+](=O)[O-],inactive,inactive,inactive,inactive,inactive,inactive,inactive,,,inactive,inactive,inactive,inactive,inactive,inactive,,,,inactive,inactive
CCOP(=S)(OCC)Oc1cc(C)nc(C(C)C)n1,inactive,inactive,inactive,inactive,inactive,inactive,inactive,inactive,inactive,inactive,inactive,inactive,inactive,inactive,,0.813% (inactive),inactive,inactive,31.9 µM (active) and 71 µM (active) and inactive,inactive
CNC(=O)O/N=C(\SC)C(=O)N(C)C,inactive,inactive,inactive,inactive,inactive,inactive,inactive,,,inactive,inactive,inactive,inactive,inactive,inactive,,,,1.55 µM (active) and 1.42 µM (active),inactive
O=C(O)c1cc(Oc2ccc(C(F)(F)F)cc2Cl)ccc1[N+](=O)[O-],inactive,inactive,inactive,inactive,inactive,inactive,inactive,inactive,inactive,inactive,inactive,inactive,inactive,inactive,inactive and 61.4 µM (active),,,,inactive,
Oc1c(Br)cc(Br)cc1Br,inactive,inactive,,inactive,inactive,inactive,inactive,inactive,inactive,inactive,inactive,inactive,inactive,inactive,68.7 µM (active) and 61.1 µM (active) and inactive,-2.81% (inactive),inactive,inactive,inactive,
CCCOC(=O)c1ccccc1C(=O)OCCC,inactive,inactive,inactive,inactive,inactive,inactive,inactive,inactive,inactive,inactive,inactive,inactive,inactive,inactive,inactive,,,,inactive,
C[C@]12CC[C@H](O)CC1=CC[C@@H]1[C@@H]2CC[C@]2(C)C(=O)CC[C@@H]12,inactive,inactive,,inactive,inactive,inactive,,,,inactive,inactive,inactive,inactive,inactive,54.5 µM (active) and 48.6 µM (active) and inactive,-3.38% (inactive),inactive,inactive,inactive,inactive
